Hits are enriched below; roughly 2.4% of the tested compounds scored in any of these assays.
L3MBTL1 block = qHTS Assay for the Inhibitors of L3MBTL1. 230,000 tested, 0.66% active. AID 485360, 2010. Potency, µM (series often up to 57.1 µM), actives largely listed as inhibitors. AlphaScreen L3MBTL1–H3K9me1 peptide binding; also: nearly all actives have a fitted effect of over 60% in size
Target sequence (Q9Y468 whole entry, looked up): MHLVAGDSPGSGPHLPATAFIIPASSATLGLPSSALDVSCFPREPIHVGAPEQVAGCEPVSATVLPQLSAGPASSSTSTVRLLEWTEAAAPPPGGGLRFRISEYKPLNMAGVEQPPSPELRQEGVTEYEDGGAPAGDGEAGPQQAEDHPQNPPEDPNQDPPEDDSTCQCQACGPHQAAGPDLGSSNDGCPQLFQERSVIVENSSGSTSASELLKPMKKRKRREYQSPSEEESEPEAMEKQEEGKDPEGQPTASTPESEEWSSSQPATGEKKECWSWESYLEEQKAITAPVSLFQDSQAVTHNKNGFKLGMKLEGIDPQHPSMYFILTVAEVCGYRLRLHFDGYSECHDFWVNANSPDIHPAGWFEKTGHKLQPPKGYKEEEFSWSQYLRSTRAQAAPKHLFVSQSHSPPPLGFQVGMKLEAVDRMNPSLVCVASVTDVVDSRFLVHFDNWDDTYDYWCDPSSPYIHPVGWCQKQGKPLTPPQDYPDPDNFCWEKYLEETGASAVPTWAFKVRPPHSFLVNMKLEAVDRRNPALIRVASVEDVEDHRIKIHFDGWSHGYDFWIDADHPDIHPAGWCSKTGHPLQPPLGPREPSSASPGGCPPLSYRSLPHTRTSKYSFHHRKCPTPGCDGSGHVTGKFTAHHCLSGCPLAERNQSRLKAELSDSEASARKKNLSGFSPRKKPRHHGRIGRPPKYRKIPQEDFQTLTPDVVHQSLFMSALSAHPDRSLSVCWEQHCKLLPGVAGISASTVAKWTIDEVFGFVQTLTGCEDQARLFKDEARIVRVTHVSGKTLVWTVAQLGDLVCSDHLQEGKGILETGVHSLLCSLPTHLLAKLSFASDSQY
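L3MBTL1 (50 nM) pre-complexed 30 min with biotinylated H3(1-15)K9me1 peptide (75 nM), then compounds added for 30 min at room temperature; AlphaScreen streptavidin donor/nickel chelate acceptor beads (10 ug/mL final) read after 30 min dark incubation.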
Pol eta inh-1 = qHTS for Inhibitors of Polymerase Eta; recombinant Pol eta, fluorescent DNA replication assay; Potency, µM (highest dose often 114 µM), usual class: inhibitors; 390,000 tested, 1.2% active
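Pol eta at 10 nM preincubated with compounds 15 min at room temperature; reaction started with fluorescent substrate (50 nM final) and read kinetically at 0 and 10 min.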
Pol beta inh = qHTS Assay for Inhibitors of DNA Polymerase Beta; P06746; Pol beta primer extension/strand displacement, fluorescence kinetic; Potency, µM (doses to about 114 µM), usual class: inhibitors; 340,000 tested, 1.3% active; AID 485314, 2010
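Preincubation: enzyme (10 nM) with compound, 15 min, RT. Reaction: substrate added to 50 nM final. Reads: 0 and 10 min. Analysis: normalized, Hill fit.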
Pol kappa inh-1 = qHTS for Inhibitors of Polymerase Kappa; purified Pol kappa, fluorescent DNA synthesis assay, 10 min; Potency, µM (highest dose often 107 µM), actives largely listed as inhibitors; DNA polymerase kappa (Homo sapiens), Q9UBT6; 400,000 tested, 0.53% active
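Activity was followed as the change in fluorescence between reads at 0 and 10 min after starting the reaction with 50 nM substrate. Beforehand, 10 nM polymerase had been preincubated with compound for 15 min at room temperature.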
POLI inh = qHTS for Inhibitors of Polymerase Iota; Pol iota fluorescent replication assay, 10 min; Potency, µM (top dose mostly 115 µM), actives largely listed as inhibitors; 390,000 tested, 1% active; DNA polymerase iota (Homo sapiens), Q9UNA4
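Fluorescent replication assay read twice, at 0 min and 10 min after adding 50 nM (final) substrate. Enzyme (10 nM) and compounds were first incubated 15 min at room temperature; enzyme-free buffer wells were negative controls.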
GALK inh confirm = Confirmation Assay for Inhibitors of Human Galactokinase (GALK); shares compounds with Pol eta inh-1; purified GALK, Kinase-Glo ATP depletion luminescence; Potency, µM (series often up to 115 µM), most hits filed as inhibitors; 150 tested, 70% active; AID 2015, 2009
Redox cycling = Confirmatory Assay for Inhibitors of Human Galactokinase (GALK): Phenol-HRP redox assay counterscreen | shares compounds with Pol eta inh-1 | Phenol red-HRP H2O2 redox cycling, absorbance 600 nm | Potency, µM (titrated, usually from 115 µM), usual class: inhibitors | 150 tested, 40% active
HEK293 viability = Secondary Assay for Inhibitors of Human Galactokinase (GALK): HEK-293 Cell Viability Assay; shares compounds with Pol eta inh-1; HEK-293 viability, ATP luminescence (CellTiter-Glo), 24/48 h; Potency, µM (top dose mostly 46.1 µM), most hits filed as inhibitors; 170 tested, 10% active
Pol kappa inh-2 = qHTS for Inhibitors of Polymerase Kappa: Confirmatory Assay for Cherry-picked Compounds; shares compounds with Pol eta inh-1; purified Pol-kappa, fluorescent strand-displacement substrate; Potency, µM, hits mostly inhibitors; 920 tested, 76% active; AID 720501, 2013
Pol eta inh-2 = qHTS for Inhibitors of Polymerase Eta: Confirmatory Assay for Cherry-picked Compounds; shares compounds with Pol eta inh-1; Pol eta primer extension, TAMRA/BHQ fluorescence, 10 min; Potency, µM, most hits filed as inhibitors; 2,600 tested, 64% active
Numbers stand for hits; – = inactive; ? = inconclusive; · = no result shown; [ ] = remark or other dose. Calls follow the shape of the dose curve; as a rule, active = well fitted curve in the direction sought with a large enough effect; inconclusive = small, poorly fitted or top-dose-only effect, or another doubt; inactive = no such curve, though single readings can be large; an effect the other way counts as inactive or inconclusive.

SMILES	L3MBTL1 block	Pol eta inh-1	Pol beta inh	Pol kappa inh-1	POLI inh	Pol eta inh-2	others
CCc1nc2ccc(C(=O)N3CCN(c4ccccc4)CC3)cc2nc1CC	·	–	–	–	–	·
C=CCn1c(SCc2nc3sc(C(=O)O)c(C)c3c(=O)[nH]2)nnc1-c1ccc(C(C)(C)C)cc1	?	7.08µM	22.4µM	35.5µM	?	30.1	Pol kappa inh-2=11.9
O=c1cc(-c2ccc([N+](=O)[O-])cc2)nc2cc(-c3ccc(F)cc3)[nH]n12	–	20µM	–	–	?	67
COc1ccc(N(CC(=O)Nc2ccc(C)cc2)S(=O)(=O)c2c(C)noc2C)cc1	·	–	–	–	–	·
O=C(NN=Cc1ccc(O)cc1)C(=O)NN=Cc1ccc(O)cc1	·	–	·	–	–	·
O=C(O)c1ccc(COCC(F)(F)C(F)F)o1	–	18µM	28µM	–	–	?
Cc1cc(C)nc(SCC(=O)NNS(=O)(=O)c2ccc(C#N)cc2)n1	?	13µM	·	?	18µM	76	Pol kappa inh-2=?
COc1ccccc1Nc1cc2cc(Br)ccc2c(=O)[nH]1	·	20µM	·	79µM	?	67
COc1cccc(/C=C(\C#N)c2nc3ccc(C)cc3[nH]2)c1	·	89.1µM	?	–	–	·	Pol kappa inh-2=?
COC(=O)c1ccccc1NC(=O)c1oc2ccc3c(c2c1C)C(=O)CC(C)(C)O3	·	–	–	–	–	·
COc1ccc(CCNC(=O)COC(=O)c2ccc([N+](=O)[O-])o2)cc1	–	?	·	–	?	·
O=C(Nc1nnc(S(=O)(=O)N2CCCc3ccccc32)s1)c1ccccc1Br	·	79.4µM	–	–	–	?	Pol kappa inh-2=?
CC(=O)N[C@H]1CSSC[C@@H](C(=O)N2CCC[C@H]2C(=O)N2CCC[C@H]2C(=O)N[C@@H](CCCCN)C(=O)N[C@@H](CC(=O)O)C(N)=O)NC(=O)CNC(=O)[C@H](Cc2c[nH]c3ccccc23)NC(=O)[C@H](CCCNC(=N)N)NC(=O)[C@@H](Cc2ccc3ccccc3c2)NC(=O)[C@H](Cc2cnc[nH]2)NC(=O)[C@H](CCC(=O)O)NC1=O	·	·	·	–	·	·
COc1ccccc1OCCOc1ccc(/C=C2\C(=N)N3N=C(S(C)(=O)=O)SC3=NC2=O)cc1	·	22.4µM	?	–	–	?	Pol kappa inh-2=?
CC(C)OCCCNc1ncnc2sc3c(c12)CCCC3	·	–	–	–	–	·
COc1cccc(C2N=C(Nc3nc4ccccc4o3)NC3=C2C(=O)CC(C)(C)C3)c1 (configuration not stated)	·	·	·	·	·	·	HEK293 viability=–
COC(=O)c1cccc(Nc2c(-c3ccc(O)c(OC)c3)nc3nc[nH]n23)c1	·	–	–	–	–	·
COc1ccc(C2=Nn3c(nnc3-c3ccccc3C(F)(F)F)SC2)cc1OC1CCOC1 (configuration not stated)	–	–	·	?	–	·	Pol kappa inh-2=4.7
COc1cc(-c2oc3cc(O)cc(O)c3c(=O)c2O[C@@H]2O[C@H](COC3O[C@@H](C)[C@H](O)[C@@H](O)[C@H]3O)[C@@H](O)[C@H](O)[C@H]2O)ccc1O (some centres not stated)	–	–	·	–	?	·
CC(C)C(C)N(Cc1ccc(C(=O)O)cc1)C(=O)c1ccc2ccccc2n1 (configuration not stated)	·	–	·	–	?	·
CCSC1=C(C#N)C(c2ccc(C)o2)CC(=O)N1 (configuration not stated)	–	–	–	–	–	·
COc1ccc(-c2cn3cccnc3n2)cc1NC(=O)Nc1cc(C)ccc1C	–	79µM	–	–	?	?	Pol kappa inh-2=15
CC(=O)Nc1ccc(NC(=O)CC2Sc3ccccc3NC2=O)cc1 (configuration not stated)	·	–	–	–	–	·
COc1ccc(S(=O)(=O)O)cc1P(=O)(c1ccccc1)c1ccccc1	·	–	–	–	–	·
O=C(NC(=S)NNC(=O)c1cccs1)c1ccco1	–	–	–	–	–	·
SMILES	L3MBTL1 block	Pol eta inh-1	Pol beta inh	Pol kappa inh-1	POLI inh	Pol eta inh-2	others
O=C(NCc1nc2ccccc2[nH]1)c1ccc(S(=O)(=O)N2CCCC2)cc1	–	–	–	–	–	·
Nc1ccc(-c2nc3ccc(C(=O)O)cc3s2)cc1	–	?	?	–	–	·
Cc1nn(-c2ccccc2)c2c1cc1c(=O)[nH]c(=O)nc-1n2-c1cccc(Cl)c1	·	–	–	–	–	·
CC1=C(c2ccc(C(C)C)cc2)S(=O)(=O)N=C1N1CCC(C(=O)Nc2ccc(C)cc2)CC1	·	·	?	–	–	·
CC(C)(C)c1cc(CCC(=O)NCCc2ccccn2)cc(C(C)(C)C)c1O	·	–	–	–	–	·
Cc1ccc(NC(=O)COC(=O)c2ccc(S(=O)(=O)NCc3ccco3)cc2)cc1	–	–	·	–	–	·
O=C(COc1ccccc1)N/N=C/c1sc(=O)n(Cc2cccc(C(=O)O)c2)c1Cl	–	22.4µM	–	–	?	33.8
CCCCN(C(=O)CN1CC(C)OC(C)C1)c1c(N)n(CC(C)C)c(=O)[nH]c1=O (configuration not stated)	–	–	–	–	–	·
O=c1[nH]n2c(=O)c3c([nH]c2c1N=Nc1cccc(Cl)c1)CCCC3	–	?	?	–	–	76
Cc1cc(C)cc(OCc2cc(=O)n3c(-c4ccccc4)csc3n2)c1	·	?	13µM	?	?	?	Pol kappa inh-2=?
Cc1c(C(=O)O)sc2nc(CSc3nnc(-c4ccc(F)cc4)n3C)[nH]c(=O)c12	–[2.29 µM]	35.5µM	–	–	?	?
O=C(Nc1ccc(Cl)cc1C(=O)O)c1ccc2c(c1)C(=O)N(Cc1ccco1)C2=O	?	79.4µM	?	?	35.5µM	?
O=C(CCN1C(=O)/C(=C/c2cccs2)SC1=S)Nc1ccc(C(=O)O)cc1	·	44.7µM	31.6µM	–	?	·	Pol kappa inh-2=75.2
CC(C)CCNC(=O)c1cc(-c2ccco2)nc2ccccc12	·	–	–	–	–	·
COc1cc(/C=C(\C#N)c2nc3ccc(C)cc3[nH]2)cc([N+](=O)[O-])c1O	?	22.4µM	44.7µM	–	?	75.7	Pol kappa inh-2=23.8
COc1cccc(Nc2cc(C)nc3nc(-c4ccc(Cl)cc4)nn23)c1	·	79.4µM	?	–	?	·	Pol kappa inh-2=10.6
